Test results from PubChem BioAssay (NCI).
About 83,000 compounds went through this panel and 20% of them were active in at least one assay; those are over-represented in the sample as a whole.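 Single-concentration screen, 48 h exposure, 96-well plates. Endpoint: percent growth. Below 10 = active.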 Values without a mark were called inactive. Active and inactive are the calls of the source.

How the values were obtained:
Assay in all cases: NCI-60 one-dose screen, 48 h (100 = growth as untreated, 0 = no growth, -100 = all killed)
Settings in all cases: 10 µM unless noted
NCI-H23 lung = test system: NCI-H23 lung
NCI-H226 lung = test system: NCI-H226 lung
NCI-H322M lung = test system: NCI-H322M lung
HOP-62 NSCLC = test system: HOP-62 NSCLC
NCI-H460 lung = test system: NCI-H460 lung
NCI-H522 lung = test system: NCI-H522 lung
A549/ATCC NSCLC = test system: A549/ATCC NSCLC
786-0 renal = test system: 786-0 renal
COLO 205 colon = test system: COLO 205 colon
DU-145 prostate = test system: DU-145 prostate
K-562 leukemia = test system: K-562 leukemia
MALME-3M melanoma = test system: MALME-3M melanoma
MDA-MB-231 breast = test system: MDA-MB-231 breast
RXF 393 renal = test system: RXF 393 renal
SF-268 CNS = test system: SF-268 CNS
SF-295 CNS = test system: SF-295 CNS
SF-539 CNS = test system: SF-539 CNS
UACC-257 melanoma = test system: UACC-257 melanoma
M14 melanoma = test system: M14 melanoma

Compound	growth (NCI-H23 lung)	growth (NCI-H226 lung) [%]	growth (NCI-H322M lung) [%]	growth (HOP-62 NSCLC)	growth (NCI-H460 lung)	growth (NCI-H522 lung)	growth (A549/ATCC NSCLC) [%]	growth (786-0 renal)	growth (COLO 205 colon)	growth (DU-145 prostate)	growth (K-562 leukemia)	growth (MALME-3M melanoma)	growth (MDA-MB-231 breast)	growth (RXF 393 renal)	growth (SF-268 CNS) [%]	growth (SF-295 CNS)	growth (SF-539 CNS)	growth (UACC-257 melanoma)	growth (M14 melanoma)
CO[C@@]12C=C[C@@]34CCC(=O)N3c3ccccc3[C@@H](O1)C4C2	99.9%	96.8	99.8	97.7%	104%	92.7%	98.4	101%	105%	111%	97.5%	98%	100%	107%	98.4	109%	102%	101%	99.5%
COc1ccc(-c2cn(-c3ccc(Cl)cc3)c(=S)[nH]2)cc1OC	89.6%	63.2	57.4	38.4%	37.9%	49.4%	72	1.85% (active)	44.2%	78.5%	75.9%	90.2%	53%	11%	96.1	68.6%	85.6%	65.8%	4.41% (active)
COc1ccccc1-c1ccc2nc(NC(=O)Nc3cc(C(F)(F)F)cc(C(F)(F)F)c3)sc2c1	6.38% (active)	16.9	15.3	-1.58% (active)	-4.9% (active)	-2.89% (active)	12.7	8.85% (active)	-84.8% (active)	19.5%	5.97% (active)	-13% (active)	-64.2% (active)	-6.71% (active)	16.8	-0.289% (active)	5.2% (active)	-5.57% (active)	16%
Cc1nc2sc(C(=O)Nc3ccccc3Cl)c(N)c2cc1C(C)O (stereo unspecified)	93.5%	93.1	91.1	75.8%	98.8%	74%	75.6	84.8%	60.2%	96.6%	22.5%	88.6%	80.9%	92.8%	86.7	84.3%	85.1%	86.5%	58.9%
Cc1nc2sc(C(=O)Nc3ccccc3)c(N)c2cc1C(C)O (stereo unspecified)	39%	108	49.9	30.1%	11.2%	18.3%	25.6	31.1%	6.99% (active)	18.3%	16.3%	64.2%	51.4%	12.7%	53.4	21.9%	6.49% (active)	64%	16.2%
CC(=O)c1cc2c(N)c(C(=O)Nc3ccccn3)sc2nc1C	87.3%	86.8	73.6	88.3%	45.6%	77%	48.7	88.2%	40.6%	90.8%	97.6%	90.1%	87.1%	86.4%	93	71.6%	84.9%	86.4%	54.9%
C=C(C)[C@@H]1CC[C@]2(C(=O)NCCCO)CC[C@]3(C)[C@H](CC[C@@H]4[C@@]5(C)CCCNC(C)(C)[C@@H]5CC[C@]43C)[C@@H]12	77.3%	79.8	78.6	89.9%	68.9%	88%	73.1	85.6%	-62.6% (active)	89.1%	3.26% (active)	-74.4% (active)	49%	58.2%	77.9	89.3%	70.4%	-44.2% (active)	33.7%
COc1ccc(-c2cc(-c3nnc(SCC(=O)Nc4ccc(C(C)=O)cc4)o3)c3ccccc3n2)cc1	0.0219% (active)	17.1	79.9	-33.9% (active)	-54.4% (active)		22.3	-72.3% (active)	21.7%	6.34% (active)	35.2%	-52.7% (active)	-23.9% (active)	-4.69% (active)	33.8	42.5%	12.3%	68.3%	5.23% (active)
